From the supplement of paper PMC10849652
The full data set covers some 7,900 targets. This sample favours those with a hit. About 0.6% of all pairs of compound and target were hits. A number with no mark means an inactive call.

compound: O=C1NC(=O)C(c2cnc3ccccn23)=C1c1cn2c3c(cc(F)cc13)CN(C(=O)N1CCCCC1)CC2; test: log2 fold change, soluble protein after heating vs DMSO (PISA); higher = thermal stabilisation; K562 cells, 10 uM, 30 min; active = over 0.2 and 3.5 SD of the protein, either way, in both replicates (recomputed)
Procedure, shortened: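 K562 cells at 2×10^6 cells/mL were given 10 μM compound for 30 min. Aliquots then went through 3 min of heating across 48°C-58°C, were pooled, and were extracted in PBS with 0.5% NP-40 at 4°C, and the supernatant after 21,000xg for 90 min was quantified by TMTpro 16plex LC-MS/MS with channel sums equalised. Thermal stability relative to control samples, from duplicates, is given as log2 fold change.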

Sequence of UniProt P13807 (P13807 whole entry, looked up): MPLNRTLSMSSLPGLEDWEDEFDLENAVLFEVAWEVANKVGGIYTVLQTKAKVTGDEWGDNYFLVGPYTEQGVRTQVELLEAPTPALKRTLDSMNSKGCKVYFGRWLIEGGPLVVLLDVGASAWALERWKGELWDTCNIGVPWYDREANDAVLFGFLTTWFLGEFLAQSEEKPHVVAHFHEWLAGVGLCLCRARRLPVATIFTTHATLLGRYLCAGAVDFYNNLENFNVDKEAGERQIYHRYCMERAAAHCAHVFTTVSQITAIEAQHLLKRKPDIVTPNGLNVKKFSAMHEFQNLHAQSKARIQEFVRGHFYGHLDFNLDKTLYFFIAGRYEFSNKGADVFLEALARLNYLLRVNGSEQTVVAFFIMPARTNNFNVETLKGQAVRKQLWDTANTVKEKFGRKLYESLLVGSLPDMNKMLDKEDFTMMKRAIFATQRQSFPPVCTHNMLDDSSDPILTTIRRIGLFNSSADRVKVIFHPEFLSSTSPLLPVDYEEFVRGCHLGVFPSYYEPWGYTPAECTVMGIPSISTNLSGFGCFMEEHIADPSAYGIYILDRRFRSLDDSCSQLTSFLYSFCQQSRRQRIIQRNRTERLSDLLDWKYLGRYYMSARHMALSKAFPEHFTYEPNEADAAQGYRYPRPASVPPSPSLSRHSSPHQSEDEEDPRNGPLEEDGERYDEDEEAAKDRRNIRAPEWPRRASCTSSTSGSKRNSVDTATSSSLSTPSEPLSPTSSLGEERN
Sequence of UniProt Q5JWF2 (Q5JWF2 whole entry, looked up): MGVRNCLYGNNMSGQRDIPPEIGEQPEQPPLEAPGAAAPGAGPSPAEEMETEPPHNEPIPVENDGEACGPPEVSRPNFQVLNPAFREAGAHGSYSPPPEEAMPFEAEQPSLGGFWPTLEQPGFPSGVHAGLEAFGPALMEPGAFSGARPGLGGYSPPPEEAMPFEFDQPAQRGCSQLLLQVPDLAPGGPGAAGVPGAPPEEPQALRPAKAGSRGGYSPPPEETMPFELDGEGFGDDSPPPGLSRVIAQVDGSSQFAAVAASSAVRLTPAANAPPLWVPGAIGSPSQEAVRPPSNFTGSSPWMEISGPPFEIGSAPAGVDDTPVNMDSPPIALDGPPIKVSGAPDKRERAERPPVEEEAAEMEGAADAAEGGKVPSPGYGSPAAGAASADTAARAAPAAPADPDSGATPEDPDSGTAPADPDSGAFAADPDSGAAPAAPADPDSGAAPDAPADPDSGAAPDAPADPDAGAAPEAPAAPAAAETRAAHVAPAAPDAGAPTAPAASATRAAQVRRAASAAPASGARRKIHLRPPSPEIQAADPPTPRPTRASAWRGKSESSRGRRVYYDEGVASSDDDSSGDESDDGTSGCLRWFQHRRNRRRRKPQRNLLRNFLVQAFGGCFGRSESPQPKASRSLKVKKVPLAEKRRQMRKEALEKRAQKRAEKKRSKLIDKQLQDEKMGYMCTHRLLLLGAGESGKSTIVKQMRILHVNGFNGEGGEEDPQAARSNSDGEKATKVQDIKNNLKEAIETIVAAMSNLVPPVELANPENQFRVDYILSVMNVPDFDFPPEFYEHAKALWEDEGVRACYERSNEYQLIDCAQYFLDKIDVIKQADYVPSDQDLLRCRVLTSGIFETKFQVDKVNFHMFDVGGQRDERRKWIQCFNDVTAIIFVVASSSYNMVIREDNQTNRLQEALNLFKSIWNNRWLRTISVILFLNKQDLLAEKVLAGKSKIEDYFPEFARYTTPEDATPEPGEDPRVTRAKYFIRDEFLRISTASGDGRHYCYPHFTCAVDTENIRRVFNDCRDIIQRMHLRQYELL
Sequence of UniProt Q8NB37 (Q8NB37 whole entry, looked up): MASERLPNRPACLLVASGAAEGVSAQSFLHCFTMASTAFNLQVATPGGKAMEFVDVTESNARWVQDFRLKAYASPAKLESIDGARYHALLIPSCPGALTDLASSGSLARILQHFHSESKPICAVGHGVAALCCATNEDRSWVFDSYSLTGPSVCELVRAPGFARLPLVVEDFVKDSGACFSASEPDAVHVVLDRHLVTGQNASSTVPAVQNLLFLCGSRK
Sequence of UniProt Q92664 (Q92664 whole entry, looked up): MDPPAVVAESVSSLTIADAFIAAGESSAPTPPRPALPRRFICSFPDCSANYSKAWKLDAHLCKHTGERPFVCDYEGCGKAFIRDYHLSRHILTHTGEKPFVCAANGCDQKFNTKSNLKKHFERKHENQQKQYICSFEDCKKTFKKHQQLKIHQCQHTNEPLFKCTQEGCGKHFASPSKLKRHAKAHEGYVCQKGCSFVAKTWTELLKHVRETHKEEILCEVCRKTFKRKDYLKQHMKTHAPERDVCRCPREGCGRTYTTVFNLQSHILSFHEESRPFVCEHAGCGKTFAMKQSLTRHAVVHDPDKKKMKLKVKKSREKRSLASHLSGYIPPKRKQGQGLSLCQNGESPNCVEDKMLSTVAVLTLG
Sequence of UniProt P36915 (P36915 whole entry, looked up): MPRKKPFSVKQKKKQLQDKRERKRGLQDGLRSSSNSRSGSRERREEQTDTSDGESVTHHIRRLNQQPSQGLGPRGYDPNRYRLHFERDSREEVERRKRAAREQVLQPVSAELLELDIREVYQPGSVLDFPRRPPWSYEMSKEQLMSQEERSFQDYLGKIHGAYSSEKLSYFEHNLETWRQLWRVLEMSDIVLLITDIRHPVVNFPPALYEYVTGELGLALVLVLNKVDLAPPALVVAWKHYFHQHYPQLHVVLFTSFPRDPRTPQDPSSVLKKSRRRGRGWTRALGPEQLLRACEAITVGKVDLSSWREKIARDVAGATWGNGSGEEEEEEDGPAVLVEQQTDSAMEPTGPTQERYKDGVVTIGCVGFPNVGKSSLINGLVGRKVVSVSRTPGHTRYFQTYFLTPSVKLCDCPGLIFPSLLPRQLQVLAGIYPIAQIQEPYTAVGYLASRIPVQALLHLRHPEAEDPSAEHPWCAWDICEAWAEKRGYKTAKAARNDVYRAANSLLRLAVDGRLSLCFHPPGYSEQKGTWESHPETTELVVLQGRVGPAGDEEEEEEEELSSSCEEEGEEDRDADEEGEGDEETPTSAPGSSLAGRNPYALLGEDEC
Sequence of UniProt Q06546 (Q06546 whole entry, looked up): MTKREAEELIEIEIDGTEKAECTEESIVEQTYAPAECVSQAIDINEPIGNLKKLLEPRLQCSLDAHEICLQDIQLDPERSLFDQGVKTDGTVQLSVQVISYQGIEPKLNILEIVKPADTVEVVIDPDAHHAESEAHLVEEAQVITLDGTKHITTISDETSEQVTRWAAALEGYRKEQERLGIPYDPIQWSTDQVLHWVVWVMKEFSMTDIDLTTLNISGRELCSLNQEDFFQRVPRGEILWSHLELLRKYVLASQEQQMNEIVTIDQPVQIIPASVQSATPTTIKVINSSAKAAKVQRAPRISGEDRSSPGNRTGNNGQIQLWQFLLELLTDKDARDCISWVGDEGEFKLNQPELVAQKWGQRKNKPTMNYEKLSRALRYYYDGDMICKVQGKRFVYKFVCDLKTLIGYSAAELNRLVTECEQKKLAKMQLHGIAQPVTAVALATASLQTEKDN
Sequence of UniProt Q92769 (Q92769 whole entry, looked up): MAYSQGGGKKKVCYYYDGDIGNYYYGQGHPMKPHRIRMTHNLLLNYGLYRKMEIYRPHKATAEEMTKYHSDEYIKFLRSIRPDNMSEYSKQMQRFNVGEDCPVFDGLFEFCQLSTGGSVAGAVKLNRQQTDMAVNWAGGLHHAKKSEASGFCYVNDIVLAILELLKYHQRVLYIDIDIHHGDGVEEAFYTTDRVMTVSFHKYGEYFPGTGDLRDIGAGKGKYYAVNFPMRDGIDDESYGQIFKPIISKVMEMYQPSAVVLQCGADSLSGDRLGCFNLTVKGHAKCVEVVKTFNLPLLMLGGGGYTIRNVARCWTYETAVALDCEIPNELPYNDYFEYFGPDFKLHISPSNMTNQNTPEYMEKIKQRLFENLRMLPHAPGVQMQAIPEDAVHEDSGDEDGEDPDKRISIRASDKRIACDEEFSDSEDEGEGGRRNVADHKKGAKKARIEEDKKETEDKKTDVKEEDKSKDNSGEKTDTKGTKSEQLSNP
Sequence of UniProt P21695 (P21695 whole entry, looked up): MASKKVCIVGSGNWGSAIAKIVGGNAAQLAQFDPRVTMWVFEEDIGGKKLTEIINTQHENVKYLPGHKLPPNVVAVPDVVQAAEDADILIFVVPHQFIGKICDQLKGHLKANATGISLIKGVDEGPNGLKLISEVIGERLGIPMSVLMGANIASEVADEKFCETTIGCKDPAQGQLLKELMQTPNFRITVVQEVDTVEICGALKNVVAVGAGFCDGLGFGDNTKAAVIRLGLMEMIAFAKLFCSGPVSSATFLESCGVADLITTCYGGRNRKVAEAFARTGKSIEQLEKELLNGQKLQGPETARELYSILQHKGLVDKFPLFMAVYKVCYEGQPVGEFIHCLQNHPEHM
Sequence of UniProt Q00688 (Q00688 whole entry, looked up): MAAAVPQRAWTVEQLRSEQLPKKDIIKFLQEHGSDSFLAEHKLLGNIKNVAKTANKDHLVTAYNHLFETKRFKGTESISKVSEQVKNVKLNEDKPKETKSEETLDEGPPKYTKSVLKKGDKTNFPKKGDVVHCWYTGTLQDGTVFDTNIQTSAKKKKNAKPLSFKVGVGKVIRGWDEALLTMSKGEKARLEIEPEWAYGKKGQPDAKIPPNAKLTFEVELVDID
Sequence of UniProt Q70Z53 (Q70Z53 whole entry, looked up): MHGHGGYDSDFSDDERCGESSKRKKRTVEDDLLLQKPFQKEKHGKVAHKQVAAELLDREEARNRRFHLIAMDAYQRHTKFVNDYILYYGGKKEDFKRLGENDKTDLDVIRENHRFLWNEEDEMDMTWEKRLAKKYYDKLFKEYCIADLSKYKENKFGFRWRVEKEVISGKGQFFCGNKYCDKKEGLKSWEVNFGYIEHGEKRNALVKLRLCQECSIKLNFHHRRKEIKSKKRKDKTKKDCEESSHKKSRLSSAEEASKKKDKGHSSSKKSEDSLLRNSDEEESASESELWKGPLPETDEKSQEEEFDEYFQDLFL

Row | Target | log2 fold change
1 | GABPA (UniProt Q06546) | -0.13
2 | FRA10AC1 isoform 3 (UniProt Q70Z53) | -0.091
3 | GINS2 (UniProt Q9Y248) | -0.163
4 | GNAS (UniProt Q5JWF2) | -0.007
5 | GYS1 (UniProt P13807) | -0.002
6 | HEXB (UniProt P07686) | -0.034
7 | HDAC1 (UniProt Q13547) | -0.03
8 | FKBP4 (UniProt Q02790) | -0.02
9 | GATD1 (UniProt Q8NB37) | -0.673 (active)
10 | GSTT1 (UniProt P30711) | 0.019
11 | GPD1 (UniProt P21695) | -0.157
12 | HDAC2 (UniProt Q92769) | -0.021
13 | FKBP3 (UniProt Q00688) | -0.02
14 | HDAC7 isoform 5 (UniProt Q8WUI4) | 0.032
15 | GOPC (UniProt Q9HD26) | 0.265
16 | GNL3 (UniProt Q9BVP2) | -0.027
17 | GIGYF2 (UniProt Q6Y7W6) | -0.016
18 | GSTP1 (UniProt P09211) | -0.005
19 | GNL1 (UniProt P36915) | -0.005
20 | GTF3A (UniProt Q92664) | 0.011
21 | GEMIN2 (UniProt O14893) | 0.375 (active)
22 | FUT8 (UniProt Q9BYC5) | -0.146
23 | GLCCI1 (UniProt Q86VQ1) | 0.01
